Measurements as given in PubChem BioAssay.
The source made the active and inactive calls. Unless noted, the rule behind the calls is not given here.

Legend:
[1] = HepG2 liver cancer cell viability effects, profiling panel, resazurin fluorescence, 24 h, PK04 Diversity Set (AID 1172); conditions: higher = more signal
[2] = basal S. cerevisiae growth modulation, no modifier, primary screen, OD600, strain BY4716, 24 h, basal condition (AID 1173); conditions: OD600, 24 h, higher = more signal, called active from +8 up or from −8 down
[3] = MM1S myeloma cell viability, profiling panel, resazurin fluorescence, basal, 24 h, PK04 Diversity Set (AID 1174); conditions: higher = more signal, called active from +8 up or from −8 down;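 note: MM1S multiple myeloma cell line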
[4] = target: Dihydroorotate dehydrogenase (quinone), mitochondrial (Plasmodium falciparum (isolate 3D7)) (UniProt Q08210); experiment: PfDHODH enzyme inhibitors, primary screen, biochemical, C-terminal His tag, absorbance 600 nm (AID 1175); conditions: DCIP absorbance 600 nm, higher = more signal, called active from +8 up or from −8 down;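 note: recombinant parasite enzyme with a five histidine tag at its C terminus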
[5] = P. aeruginosa biofilm formation inhibitors, primary screen, strain PAO1, LB-PBS medium, absorbance 600 nm (AID 1176); conditions: P. aeruginosa PAO1 growth/biofilm, A600, 12 h; higher = more signal
[6] = S. cerevisiae RM11-1a growth modifiers, primary screen, strain RM11-1a, OD600, basal, 24 h (AID 1177); conditions: OD600, 24 h, higher = more signal, called active from +8 up or from −8 down;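 note: cultures grown under basal conditions with no added stressor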
[7] = E. coli acrAB mutant growth effects, primary screen, E. coli filamentation inducers, strain DRC39, OD650, 24 h (AID 1178); conditions: higher = more signal, called active from +8 up or from −8 down;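 note: growth measured as culture turbidity by optical density at 650 nm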
[8] = E. coli acrAB mutant growth effects, primary screen, E. coli filamentation inducers, strain DRC39, OD650, 48 h (AID 1179);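 note: screen aims at cell division blockers that make cells filament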; conditions: E. coli DRC39 delta-acrAB growth, higher = more signal, called active from +8 up or from −8 down
[9] = RPMI8226 myeloma cell viability, profiling panel, resazurin fluorescence, basal, 24 h, PK04 Diversity Set (AID 1180); conditions: higher = more signal;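 note: RPMI8826 multiple myeloma cell line at 5000 cells per well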
[10] = target: E3 ubiquitin-protein ligase XIAP (Homo sapiens) (UniProt P98170); experiment: XIAP binders, primary screen, biophysical, small-molecule microarray, fluorescence 635 nm (AID 1181); conditions: small-molecule microarray binding, higher = more signal;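 note: score merges 667 nm emission and signal to noise over triplicate slides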
[11] = system: XIP peptide (Xip251-270) binding; experiment: small-molecule binders of XIP peptide, primary screen, biochemical, small-molecule microarray, fluorescence 635/667 nm, 0.1 µg/mL protein (AID 1182); conditions: fluorescent protein binding, 635 nm, higher = more signal, called active from +8 up or from −8 down
[12] = system: XIP peptide (Xip251-270); experiment: small-molecule binders of XIP peptide, primary screen, biochemical, small-molecule microarray, fluorescence 635/667 nm, 0.5 µg/mL protein (AID 1183); conditions: small-molecule microarray binding, fluorescence 635 nm; higher = more signal
[13] = Plasmodium falciparum growth inhibition, primary screen, strain 3D7, DAPI fluorescence, 100 nL (AID 1184);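 note: parasites grown inside human red blood cells in medium with human serum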; conditions: P. falciparum 3D7 growth, 3 d, higher = more signal
[14] = target: Homeobox protein Hox-A13 (Mus musculus) (UniProt Q62424); experiment: inhibitors of HoxA13-DNA binding, primary screen, biochemical, fluorescence polarization, labeled oligonucleotide (AID 1185); conditions: 15 min, higher = more signal, called active from +8 up or from −8 down
[15] = inhibitors of hydroxyurea-induced Chk1 phosphorylation, primary screen, imaging, HeLa, phospho-Chk1 antibody, percent positive cells (AID 1186); conditions: hydroxyurea-induced phospho-Chk1 immunofluorescence imaging, higher = more signal
[16] = inhibitors of hydroxyurea-induced Chk1 phosphorylation, primary screen, imaging, HeLa, phospho-Chk1 nuclear intensity (AID 1187); conditions: hydroxyurea-induced phospho-Chk1 immunofluorescence imaging, higher = more signal

Homeobox protein Hox-A13 (Mus musculus), sequence (Q62424 whole entry, looked up): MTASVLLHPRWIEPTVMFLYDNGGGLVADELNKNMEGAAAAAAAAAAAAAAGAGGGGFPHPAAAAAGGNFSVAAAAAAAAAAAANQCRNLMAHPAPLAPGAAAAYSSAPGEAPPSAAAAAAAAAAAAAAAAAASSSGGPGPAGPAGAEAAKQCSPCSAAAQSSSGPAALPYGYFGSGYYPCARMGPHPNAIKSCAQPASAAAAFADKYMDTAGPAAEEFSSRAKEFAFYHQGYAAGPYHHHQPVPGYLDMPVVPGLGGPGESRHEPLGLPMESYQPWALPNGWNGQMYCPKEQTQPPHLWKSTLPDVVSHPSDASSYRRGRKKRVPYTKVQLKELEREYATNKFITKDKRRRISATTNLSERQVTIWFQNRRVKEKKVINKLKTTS
E3 ubiquitin-protein ligase XIAP (Homo sapiens), sequence (P98170 whole entry, looked up): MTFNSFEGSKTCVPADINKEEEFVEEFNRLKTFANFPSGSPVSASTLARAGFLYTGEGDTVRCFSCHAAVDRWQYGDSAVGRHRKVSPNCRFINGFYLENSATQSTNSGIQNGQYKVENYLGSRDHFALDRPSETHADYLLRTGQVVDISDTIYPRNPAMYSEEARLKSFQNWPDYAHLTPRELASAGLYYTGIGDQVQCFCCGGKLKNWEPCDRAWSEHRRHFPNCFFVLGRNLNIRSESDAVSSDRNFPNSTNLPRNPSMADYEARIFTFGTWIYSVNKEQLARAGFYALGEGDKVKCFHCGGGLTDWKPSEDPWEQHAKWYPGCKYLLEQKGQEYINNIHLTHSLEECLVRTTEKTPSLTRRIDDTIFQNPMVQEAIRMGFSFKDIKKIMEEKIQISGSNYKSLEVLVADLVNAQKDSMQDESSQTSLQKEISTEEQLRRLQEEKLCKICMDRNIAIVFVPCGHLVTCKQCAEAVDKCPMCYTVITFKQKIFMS
Dihydroorotate dehydrogenase (quinone), mitochondrial (Plasmodium falciparum (isolate 3D7)), sequence (Q08210 whole entry, looked up): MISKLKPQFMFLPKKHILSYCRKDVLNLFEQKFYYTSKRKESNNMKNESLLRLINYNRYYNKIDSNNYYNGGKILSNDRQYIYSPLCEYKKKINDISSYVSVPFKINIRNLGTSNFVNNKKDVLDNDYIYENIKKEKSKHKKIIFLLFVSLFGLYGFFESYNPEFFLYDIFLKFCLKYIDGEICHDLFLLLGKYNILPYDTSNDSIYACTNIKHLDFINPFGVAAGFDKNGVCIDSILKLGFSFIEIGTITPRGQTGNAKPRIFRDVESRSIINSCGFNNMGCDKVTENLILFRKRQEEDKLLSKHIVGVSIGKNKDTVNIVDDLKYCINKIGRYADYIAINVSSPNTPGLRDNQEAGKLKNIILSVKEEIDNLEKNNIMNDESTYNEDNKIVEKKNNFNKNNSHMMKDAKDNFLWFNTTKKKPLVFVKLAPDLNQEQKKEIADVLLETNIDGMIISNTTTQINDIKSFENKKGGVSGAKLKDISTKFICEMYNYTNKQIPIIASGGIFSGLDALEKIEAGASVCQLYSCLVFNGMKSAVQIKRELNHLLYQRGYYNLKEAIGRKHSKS

Compound	z-score [1]	z-score [2]	z-score [3]	composite z-score [4]	z-score [5]	z-score [6]	z-score [7]	z-score [8]	z-score [9]	composite z-score [10]	composite z-score [11]	composite z-score [12]	z-score [13]	z-score [14]	z-score [15]	z-score [16]
O=C1[C@@]23C=C(Br)[C@H](C[C@@H]2COC3)[C@]12CO2	-0.845	-10.2 (active)	-0.874 (inactive)	-1.91 (inactive)	0.732 (inactive)	-0.384 (inactive)	-0.0135 (inactive)	-0.0637 (inactive)	-0.741	-0.105	-0.0125 (inactive)	-1.48	1.81	-7.3 (inactive)	0.825 (inactive)	0.343 (inactive)
COCCOC(=O)N1C(=O)[C@@]2(c3ccccc31)[C@H](C(=O)N1CCCCCCC1)[C@H]1C(=O)O[C@H](c3ccccc3)[C@H](c3ccccc3)N1[C@@H]2c1ccc(OCCO)cc1	-0.329	1.79 (inactive)	-0.44 (inactive)	1.15 (inactive)	2.29 (inactive)	2.47 (inactive)	-0.643 (inactive)	-0.623 (inactive)	-0.281	2.5	6.55 (inactive)	0.992	-2.03	-15.8 (active)	-0.261 (inactive)	-0.268 (inactive)
COc1ccc(NN2C(C(O)c3ccc(N(C)C)cc3)C=CC3C(=O)N(C4CCCCC4)C(=O)C32)cc1 (centres undefined)	0.252	-0.796 (inactive)	-0.0447 (inactive)	0.128 (inactive)	0.862 (inactive)	-0.0156 (inactive)	-0.723 (inactive)	-0.224 (inactive)	-1	0.17	1.02 (inactive)	0.68	-0.087	-4.68 (inactive)	-0.217 (inactive)	-0.837 (inactive)
CC#CC(=O)Oc1ccc(Br)cc1C=CC(=O)OCC	-0.0419	-14.7 (active)	-2.38 (inactive)	-0.632 (inactive)	0.312 (inactive)	-10.6 (active)	-0.0142 (inactive)	-1.01 (inactive)	-3	1.25	1.17 (inactive)	-0.101	-1.65	-3.79 (inactive)	0.309 (inactive)	-1.03 (inactive)
